In the library only some 11% were active in any assay of this set; here they are far more common.
Autophagy mod: autophagy modulation, high-content screen; MEF GFP-LC3 puncta imaging; test concentration mostly 10 µM; calls only at 10 µM (by protocol); hit rate 0.98% among 190,000; AID 463193;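 active = percentage of spot-positive cells more than 3 SD above its plate mean, without a fluorescence outlier flag or 80% toxicity; inconclusive = no clear call, values can overlap the other calls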;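 note: spot-positive cell cutoff set from DMSO-treated cells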
Ins promoter up: MIN6 insulin promoter up-regulation | MIN6 insulin promoter-GFP reporter, high-content imaging; stronger effect = higher value | z-score at 5 µM | hit rate 0.3% among 190,000;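 active = z-score above 3 at 5 µM with at least 500 cells counted in the well; inconclusive = wells under 500 cells, flagged as cytotoxic or low count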
Insulin prom inh: TRM-6 insulin promoter activity inhibition. TRM-6 cells (human fetal islet line), insulin promoter-eGFP reporter, imaging; reporter expression induced with tamoxifen. inhibition, % at 2 µM. hit rate 0.9% among 130,000. AID 1273;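 active = inhibition above the mean plus 3 SD, with well images judged a real hit on visual review, cut at about 60% in these data, passing the limit was not always enough; inconclusive = inhibition over the cutoff but images rejected on review; inactive = inhibition not above the cutoff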
Lmaj promast: inhibitors of Leishmania major promastigote growth; inhibition, % at 10 µM; hit rate 9% among 200,000; Leishmania major promastigotes, resazurin fluorescence viability; AID 1063; in the data active = inhibition above about 50%;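 note: promastigotes grown with compound for 44 hours at 28 °C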
WT yeast gro inh: growth inhibition of WT yeast, mitochondrial fusion screen. mitochondrial fusion phenotypic screen, WT strain. inhibition, % at 10 µM. hit rate 2.1% among 190,000. AID 1362; in the data active = inhibition above about 58%; tested in S. cerevisiae
Active calls of the source: *; i = inactive; ? = inconclusive; / = no result shown; + = active, no number.

SMILES	Autophagy mod	Ins promoter up	Insulin prom inh	Lmaj promast	WT yeast gro inh
O=C(NCC1CCCO1)C(Cc1ccccc1)N1C(=O)C2C3C=CC(C4CC34)C2C1=O (configuration not stated)	i	0.15	45	1	4
Clc1ccc(OCCCN2CCCC2)cc1Cl	i	-0.28	9	91*	4
CCn1c(=N)c(C(N)=O)cc2c(=O)n3cccc(C)c3nc21	i	/	-23	100*	/
N#CC1=C(N)NC(SCC(=O)c2ccc(Cl)cc2)=C(C#N)C12CCCC2	i	0.61	26	11	17
CCOC(=O)c1[nH]c2ccccc2c1NC(=S)Nc1cccc(C)c1	i	?	14	-6	-9
C=C(C)C1CC=C(CN2CCC(O)CC2)CC1 (configuration not stated)	i	-0.23	23	93*	-15
NS(=O)(=O)c1ccc(CCNCc2cc(Br)ccc2OCc2ccccc2)cc1	i	0.46	-8	55*	1
Cc1cc(Cl)c(OCCCNCc2ccccc2)c(Br)c1	i	-1.7	19	84*	-14
CCN(CC)C(=O)c1sc2nc(-c3cccs3)cc(-c3ccc(Cl)cc3)c2c1N	+	2	-44	33	13
COCc1[nH]nc2c1C(c1ccsc1)C(C#N)=C(N)O2 (configuration not stated)	i	-0.18	/	14	-5
CCCCNc1nc(N(C)c2ccccc2)nc(-n2ccnc2)n1	i	-0.54	/	98*	50
COCCn1c(SCC(=O)Nc2cccc(C)c2)nnc1C(C)C	i	-0.41	55	91*	11
O=c1[nH]c(=S)[nH]c2sccc12	i	-0.3	/	-13	-17
Cc1ccc(C(=O)NNC(=S)NC(=O)COc2ccccc2)cc1	i	-0.17	11	-2	84*
O=C(c1cccc(Cl)c1)N1CCC(c2nc3ccccc3[nH]2)CC1	i	1.6	/	4	-16
CC(C)(C)n1nnnc1C(c1cccs1)N1CCN(C(=O)c2ccco2)CC1 (configuration not stated)	i	0.07	-13	12	-14
Cc1c(C(=O)C(=O)NCC2CCCO2)c2ccccc2n1C (configuration not stated)	i	-0.01	58	-4	10
Cc1ccc(NS(=O)(=O)c2ccc(N3CCN(c4ccc(O)cc4)CC3)c([N+](=O)[O-])c2)c(C)c1	i	-0.7	21	98*	53
COC(=O)NC(=C(Cl)Cl)S(=O)(=O)c1ccccc1	i	-2	-31	97*	-16
Cn1c(=O)oc2cc(S(=O)(=O)NCc3ccccc3)ccc21	i	/	-12	-6	-2
COc1ccc(C(=O)NNC(=O)CSc2nnc(C)n2C)cc1	i	0.71	/	-9	8
O=C(c1ccco1)N1CCN(S(=O)(=O)c2ccc(F)cc2)CC1	i	-0.25	23	3	12
O=C1CC(SC(=Nc2ccccc2)Nc2ccccc2)C(=O)N1c1ccc(Cl)c(Cl)c1 (configuration not stated)	i	-0.44	-66	66*	62*
Oc1ccc(CNc2ccc(F)cc2)c2cccnc12	i	0.1	/	-3	11
CC(C)=CCC/C(C)=C/C=N/NC(=O)c1ccccc1[N+](=O)[O-]	i	-0.53	/	94*	5
SMILES	Autophagy mod	Ins promoter up	Insulin prom inh	Lmaj promast	WT yeast gro inh
COc1ccc(CN2C(=O)c3ccccc3C2C(=O)NC2CCCC(C)C2C)c(OC)c1 (configuration not stated)	i	0.15	/	28	32
O=S(=O)(c1cnc[nH]1)N1CCc2ccccc21	i	1.7	/	61*	2
Cc1[nH]nc(Sc2ccccn2)c1[N+](=O)[O-]	i	0.22	-8	4	-4
O=S(=O)(NC1=NCCC1)c1ccc(F)cc1F	i	-1.1	/	-14	-3
O=C(N1CCN(c2cccc(Cl)c2)CC1)C1(S(=O)(=O)c2ccc(Cl)cc2)CC1	i	-0.45	-29	99*	11
COc1ccc(OC)c(C2=C/C(=C/c3ccccn3)C(=O)O2)c1	i	-0.06	17	-5	12
O=C1c2cccc3cccc(c23)C(=O)N1CCN1CCN(CC(O)COc2ccccc2)CC1 (configuration not stated)	i	-0.55	/	97*	15
Cc1nc(S(=O)(=O)Cc2ccccc2Cl)nc2c1CCC2	i	0.71	73*	-4	24
COC(=O)[C@@H]1[C@@H](C#N)C2(c3ccccc3-c3ccccc32)N(c2ccc(Cl)cc2)N1C#N	i	/	-44	-2	74*
Cc1cc(N2CCN(Cc3nc(-c4ccc(F)cc4)oc3C)CC2)cc(C)n1	i	-0.8	/	93*	13
CN(C)CCNc1nc2sc3c(c2c(=O)n1CCc1ccccc1)CCCCC3	/	-1.5	/	/	/
CCOC(=O)C1(Cc2ccccc2)CCN(C2Cc3ccccc3C2)CC1	i	-0.55	/	83*	1
O=C(c1ccc(Cn2c(=O)[nH]c3ccccc3c2=O)cc1)N1CCN(c2ccc(F)cc2)CC1	i	-0.45	/	92*	8
CSc1nc(C=Nc2ccccc2Cl)c(O)n1Cc1cccc(Cl)c1	/	-1	/	/	/
CC(C)(C)C(=O)NNC(=O)c1cc2sccc2s1	/	0.6	/	/	/
CC1(NC(=O)NCc2ccccc2)CCS(=O)(=O)C1 (configuration not stated)	i	0.41	/	-5	-23
CC(=O)c1ccc(OCc2cc([N+](=O)[O-])cc3c2OCOC3)cc1	i	-0.21	26	75*	-2
CCNc1nc(N)nc(Oc2ccc(OCCOc3ccc(Cl)cc3Cl)nn2)n1	i	-0.48	32	98*	8
COc1ccc(CCNC(=O)CN2C(=O)NC(C)(c3ccc([N+](=O)[O-])cc3)C2=O)cc1 (configuration not stated)	i	1.7	/	-10	-17
CCN1C(c2ccc(F)cc2)=CS/C1=C(\C#N)c1nnc2n1-c1ccccc1SC2	i	0.06	/	72*	1
COC(=O)c1cc2oc3ccccc3c2n1CC(=O)Nc1ccccc1OC	i	1.1	/	83*	1
C/C=C/c1ccc(OCCCNC2CCCC2)c(OC)c1	i	0.59	-214	100*	/
c1ccc(-c2cn3nc(-c4ccccc4)c(-c4ccccc4)nc3n2)cc1	+	3	-45	10	-10
Cc1cccn2c(/C=N/OCc3cccc(F)c3)c(-c3ccc(Cl)cc3)nc12	i	/	39	56*	36
O=C(Nc1ccc(Oc2ccc(C(F)(F)F)cn2)c(Cl)c1)C1CC1	i	0.42	-8	25	-8
SMILES	Autophagy mod	Ins promoter up	Insulin prom inh	Lmaj promast	WT yeast gro inh
COc1ccc(Cl)cc1-c1nc(SCC(N)=O)n[nH]1	/	0.25	/	/	/
c1ccc(N(c2ccccc2)c2nc(-n3ccnc3)nc(-n3ccnc3)n2)cc1	i	0.18	0	28	98*
CCCc1cc(C(N)=O)c(NC(=O)c2ccoc2C)s1	i	-0.34	76*	32	2
Cc1ccc(C2=NN(C(=S)Nc3ccccc3)C(c3ccco3)C2)cc1 (configuration not stated)	i	-0.42	3	56*	17
Cc1ccc(NC(=O)C(=O)NCc2ccc(/C=C(/C#N)C(=O)NCc3cccnc3)o2)cc1C	i	-1.7	/	-1	4
S=C(Nc1ccc(Cl)cc1)c1nc2ccccc2[nH]1	i	0.83	/	88*	55
Cc1cccc(/C=N/Nc2ccc3ccccc3n2)c1	i	0.52	-27	34	64*
